In PubChem BioAssay (NCATS) one finds outcome and Potency data, which are given here for 9 compounds.

Inconclusive results are not listed. Active and inactive are the calls of the source. Unless noted, calls come from the whole dose curve; as a rule, active = well fitted curve in the direction sought with a large enough effect; inconclusive = small, poorly fitted or top-dose-only effect, or another doubt; inactive = no such curve, though single readings can be large; an effect the other way counts as inactive or inconclusive.

Assay [1] in a line: Cytometric Cell-Based qHTS for Inhibitors of the mTORC1 Signaling Pathway in MEF (Tsc2-/-, p53-/-) Cells (AID 2660).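 Note: percent of cells above a phospho-rpS6 to PI ratio cutoff in each well; series mostly up to about 38 µM.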 The essentials: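 Tsc2-/-, p53-/- MEFs (empty vector) exposed to compound 24 h at 37 C, fixed, stained with Alexa-488 anti-phospho-rpS6 Ser235/236 and propidium iodide. Acumen laser scanning; phospho-S6/PI ratio thresholded against 7.5 nM rapamycin, reported as % positive cells.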
In general terms: qHTS replaces the single test concentration by a dilution series.

A short description of assay [2]: High Content Imaging Cell-Based qHTS for Inhibitors of the mTORC1 Signaling Pathway in MEF (Tsc2-/-, p53-/-) Cells (AID 2666).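 Note: percent of cells scored positive for phospho-rpS6 Ser235/236 immunostaining by imaging.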 The method, boiled down:
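Phospho-rpS6 (Ser235/236) immunofluorescence, normalized and scored as % positive cells using rapamycin and DMSO controls, was read in empty-vector Tsc2-/-, p53-/- MEFs after 24 h compound exposure at 37 C; propidium iodide counted cells.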

Assay [3] is described as follows: High Content Imaging Cell-Based qHTS for Inhibitors of the mTORC1 Signaling Pathway in MEF Cells (AID 2667).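 Note: Tsc2-/- p53-/- MEFs stably re-expressing wild-type Tsc2 exposed 24 h; series mostly up to about 38 µM.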 The method, boiled down: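 WT MEFs (Tsc2-/-, p53-/- re-expressing Tsc2), in DMEM + 10% FBS, were treated with compound for 24 h at 37 C. Cells were then fixed and stained for phospho-rpS6 Ser235/236 with propidium iodide as cell count. Values are % positive cells, with thresholds set against rapamycin-treated cells.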

The nature of assay [4]: Cytometry Cell-Based qHTS for Inhibitors of the mTORC1 Signaling Pathway in MEF cells (AID 2668).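 Note: Tsc2-/- p53-/- mouse embryonic fibroblasts stably re-expressing wild-type Tsc2; percent cells positive for phospho-rpS6 Ser235/236 relative to propidium iodide stain; series mostly up to about 38 µM.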 The method, boiled down:
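Pathway inhibition in WT Tsc2-rescued Tsc2-/-, p53-/- MEFs is measured as the Alexa-488 phospho-rpS6 to propidium iodide intensity ratio after 24 hrs of compound at 37 degree Celsius. PI-stained cell number gives viability.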

Assay [5] has as its target Ubiquitin carboxyl-terminal hydrolase 2 (Homo sapiens) (UniProt O75604). Description: qHTS Validation Assay for Inhibitors of Ubiquitin-specific Protease USP2a Using CHOP2 as the Reporter (AID 463106). The essentials:
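USP2 core (10 nM final) was preincubated with compound 30 min at RT in pH 8.0 Tris/CaCl2/beta-ME/CHAPS buffer. Ub-CHOP2 and reporter substrate (25 nM final each) were then added, with fluorescence (Ex 485/Em 531) read after 60 min. Data were normalized to NEM full inhibition and fitted to concentration-response curves.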

For assay [6], the target named is DNA polymerase III PolC-type (Bacillus subtilis (strain 168)) (UniProt P13267). Description: qHTS Validation Assay for the Inhibitors of DNA Replication in Gram-Positive Bacteria (AID 485295).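 Note: reconstituted holoenzyme with PolC plus beta clamp SSB and primase; PicoGreen fluorescence of double-stranded DNA made on primed circular M13 template; series mostly up to about 57 µM.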 The method, boiled down:
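Primed replication of single-stranded M13Gori by a four-protein B. subtilis holoenzyme is measured at room temperature. Double-stranded product is quantified by PicoGreen fluorescence after an EDTA stop; inhibition is scaled between DMSO and EDTA controls.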

In assay [7] the target is Beta-2 adrenergic receptor (Homo sapiens) (UniProt P07550). Kind of assay: qHTS validation assay of beta-arrestin-biased ligands of beta2-adrenergic receptor (AID 485366). The essentials:
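Tango cells expressing recombinant beta2-AR and beta-arrestin with tTA-driven luciferase, in DMEM with 1% FBS. Compounds were titrated up to 46 microM for 18 hr at 37 degrees C. Luminescence was read 15 min after substrate; curves were fitted and class-assigned.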

Assay [8] deals with Thioredoxin reductase 1, cytoplasmic (Rattus norvegicus) (UniProt O89049). Kind of assay: qHTS Assay for Substrates of Mammalian Selenoprotein Thioredoxin Reductase 1 (TrxR1) (AID 488772).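 Note: NADPH fluorescence in the first read after selenite addition and not the 8 min delta; series mostly up to about 57 µM; a drop in NADPH fluorescence below the no-compound background marks a TrxR1 substrate.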 The essentials:
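Quantitative HTS in Tris-HCl buffer at pH 7.5 with EDTA and Tween-20, using rat TrxR1, 400 uM NADPH and 400 uM selenite (final). A fall in initial NADPH fluorescence relative to background marked substrate behaviour.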

Assay [9] has as its target Flap endonuclease 1 (Homo sapiens) (UniProt P39748). Kind of assay: qHTS Validation Assay for the Inhibitors of Human Flap endonuclease 1 (FEN1) (AID 488816). The essentials:
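Human FEN1 (10 nM) preincubated 15 min at room temperature with compounds, then flap DNA substrate added at 50 nM final. Fluorescence read at 0 and 15 min; concentration-response fitted with four-parameter Hill equation.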

Assay [10] deals with M-phase phosphoprotein 8 (Homo sapiens) (UniProt Q99549). Description: qHTS Validation Assay for Inhibitors for MPP8 Chromodomain Interactions with Methylated Histone Tails (AID 488949). Note: nearly all actives have a fitted effect of over 55% in size. Note: potency is the fitted concentration of half-maximal effect. The method, boiled down:
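Disruption of the preformed MPP8–trimethyl-H3K9 peptide complex (both 50 nM, 30 min, RT) is measured after 30 min compound exposure, using AlphaScreen proximity beads; aurintricarboxylic acid titration serves as plate control.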

The target of assay [11] is Chromobox protein homolog 1 (Homo sapiens) (UniProt P83916). Kind of assay: qHTS Validation Assay for Inhibitors of HP1-beta Chromodomain Interactions with Methylated Histone Tails (AID 488953). Note: nearly all actives have a fitted effect of over 50% in size. Note: potency is the fitted concentration of half-maximal effect. The method, boiled down:
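50 nM HP1-beta + 50 nM biotin-H3(1-18)K9me3, PBS pH 7.4, 0.01% Tween-20, 30 min RT; compound added, 30 min RT; AlphaScreen beads 10 ug/mL final, 30 min dark; luminescence read.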

The target of assay [12] is Tumor susceptibility gene 101 protein (Homo sapiens) (UniProt Q99816). Kind of assay: qHTS Validation Assay for Iinhibitors of HIV-1 Budding by Blocking the Interaction of PTAP/TSG101 (AID 485342; calls by dose curve). The essentials:
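Fluorescence anisotropy measured PTAP-Tsg101 interaction. Final concentrations were 10 uM protein domain and 50 nM labeled peptide, equilibrated 20 min at room temperature.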

Assay [13] in a line: qHTS Validation Assay to Find Inhibitors of Chronic Active B-Cell Receptor Signaling (AID 485345; active = well fitted curve in the direction sought with a large enough effect in the main read-out, with a control signal flat, not every such curve was filed as active). The essentials:
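TMD8 ABC-DLBCL cells stably carrying doxycycline-inducible IkappaBalpha–green luciferase fusion plus unfused red luciferase; compounds 46 uM to 3 nM, 4 h at 37C with doxycycline. Corrected green/red luminescence ratio normalized to 10 uM MG-132 and basal cell wells; curves fitted.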

Assay [14] addresses ATP-dependent 6-phosphofructokinase (Trypanosoma brucei brucei) (UniProt O15648). Description: qHTS Validation Assay to Find Inhibitors of T. brucei phosphofructokinase (AID 485368). Note: potency is the fitted concentration of half-maximal effect. The essentials:
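Activity was read as ADP production by luminescence (ADP-Glo) after 45 min at room temperature. The enzyme was 1.25nM PFK in 0.1M TEA pH 8.0 with 0.5 mM F6P, 0.1mM ATP and 5 mM MgCl2. Compounds were titrated up to 57 uM and % activity normalized to no-enzyme and full-enzyme controls.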

The target in assay [15] is Thioredoxin reductase 1, cytoplasmic (Rattus norvegicus) (UniProt O89049). Kind of assay: qHTS Assay for Inhibitors of Mammalian Selenoprotein Thioredoxin Reductase 1 (TrxR1) (AID 488773). Note: nearly all actives have a fitted effect of over 40% in size. Note: potency is the fitted concentration of half-maximal effect. The conditions noted are these: Potency: inhibition. The method, boiled down: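 Steps: enzyme (90 nM) plus NADPH (400 uM final), 5 min at ~22 deg C; compound added, 15 min; selenite (400 uM final) added; fluorescence followed for 8 min. Concentration-response curves derived from the normalized delta values.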
Sequence of Thioredoxin reductase 1, cytoplasmic (Rattus norvegicus) (O89049 whole entry, looked up): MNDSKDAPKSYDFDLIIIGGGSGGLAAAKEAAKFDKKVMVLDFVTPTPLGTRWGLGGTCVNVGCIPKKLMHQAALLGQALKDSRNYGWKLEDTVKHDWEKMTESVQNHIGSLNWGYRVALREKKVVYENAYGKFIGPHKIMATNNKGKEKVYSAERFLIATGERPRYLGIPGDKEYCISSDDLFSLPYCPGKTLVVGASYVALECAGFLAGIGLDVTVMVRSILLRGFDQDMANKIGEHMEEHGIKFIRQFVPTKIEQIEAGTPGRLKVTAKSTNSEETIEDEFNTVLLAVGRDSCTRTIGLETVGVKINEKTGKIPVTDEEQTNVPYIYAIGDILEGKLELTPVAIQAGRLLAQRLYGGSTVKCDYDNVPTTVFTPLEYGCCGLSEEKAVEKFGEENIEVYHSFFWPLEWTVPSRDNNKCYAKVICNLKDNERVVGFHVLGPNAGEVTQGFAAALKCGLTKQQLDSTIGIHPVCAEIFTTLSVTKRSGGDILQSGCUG

Sequence of Chromobox protein homolog 1 (Homo sapiens) (P83916 whole entry, looked up): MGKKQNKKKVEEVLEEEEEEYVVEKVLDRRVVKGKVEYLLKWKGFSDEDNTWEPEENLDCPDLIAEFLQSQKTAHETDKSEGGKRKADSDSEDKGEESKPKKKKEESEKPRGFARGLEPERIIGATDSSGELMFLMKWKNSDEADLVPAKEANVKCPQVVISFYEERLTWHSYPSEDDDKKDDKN
Sequence of Flap endonuclease 1 (Homo sapiens) (P39748 whole entry, looked up): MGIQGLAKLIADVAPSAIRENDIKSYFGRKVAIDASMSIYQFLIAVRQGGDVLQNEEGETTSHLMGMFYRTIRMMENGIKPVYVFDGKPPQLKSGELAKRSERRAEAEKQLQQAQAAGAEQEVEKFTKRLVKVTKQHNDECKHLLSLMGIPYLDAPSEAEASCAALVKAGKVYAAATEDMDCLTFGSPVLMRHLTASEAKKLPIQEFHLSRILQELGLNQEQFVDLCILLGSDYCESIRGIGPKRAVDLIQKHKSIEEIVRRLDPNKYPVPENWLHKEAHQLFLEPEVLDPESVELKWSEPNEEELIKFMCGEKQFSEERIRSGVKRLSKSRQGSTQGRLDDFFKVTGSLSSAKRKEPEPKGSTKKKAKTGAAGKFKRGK
Sequence of DNA polymerase III PolC-type (Bacillus subtilis (strain 168)) (P13267 whole entry, looked up): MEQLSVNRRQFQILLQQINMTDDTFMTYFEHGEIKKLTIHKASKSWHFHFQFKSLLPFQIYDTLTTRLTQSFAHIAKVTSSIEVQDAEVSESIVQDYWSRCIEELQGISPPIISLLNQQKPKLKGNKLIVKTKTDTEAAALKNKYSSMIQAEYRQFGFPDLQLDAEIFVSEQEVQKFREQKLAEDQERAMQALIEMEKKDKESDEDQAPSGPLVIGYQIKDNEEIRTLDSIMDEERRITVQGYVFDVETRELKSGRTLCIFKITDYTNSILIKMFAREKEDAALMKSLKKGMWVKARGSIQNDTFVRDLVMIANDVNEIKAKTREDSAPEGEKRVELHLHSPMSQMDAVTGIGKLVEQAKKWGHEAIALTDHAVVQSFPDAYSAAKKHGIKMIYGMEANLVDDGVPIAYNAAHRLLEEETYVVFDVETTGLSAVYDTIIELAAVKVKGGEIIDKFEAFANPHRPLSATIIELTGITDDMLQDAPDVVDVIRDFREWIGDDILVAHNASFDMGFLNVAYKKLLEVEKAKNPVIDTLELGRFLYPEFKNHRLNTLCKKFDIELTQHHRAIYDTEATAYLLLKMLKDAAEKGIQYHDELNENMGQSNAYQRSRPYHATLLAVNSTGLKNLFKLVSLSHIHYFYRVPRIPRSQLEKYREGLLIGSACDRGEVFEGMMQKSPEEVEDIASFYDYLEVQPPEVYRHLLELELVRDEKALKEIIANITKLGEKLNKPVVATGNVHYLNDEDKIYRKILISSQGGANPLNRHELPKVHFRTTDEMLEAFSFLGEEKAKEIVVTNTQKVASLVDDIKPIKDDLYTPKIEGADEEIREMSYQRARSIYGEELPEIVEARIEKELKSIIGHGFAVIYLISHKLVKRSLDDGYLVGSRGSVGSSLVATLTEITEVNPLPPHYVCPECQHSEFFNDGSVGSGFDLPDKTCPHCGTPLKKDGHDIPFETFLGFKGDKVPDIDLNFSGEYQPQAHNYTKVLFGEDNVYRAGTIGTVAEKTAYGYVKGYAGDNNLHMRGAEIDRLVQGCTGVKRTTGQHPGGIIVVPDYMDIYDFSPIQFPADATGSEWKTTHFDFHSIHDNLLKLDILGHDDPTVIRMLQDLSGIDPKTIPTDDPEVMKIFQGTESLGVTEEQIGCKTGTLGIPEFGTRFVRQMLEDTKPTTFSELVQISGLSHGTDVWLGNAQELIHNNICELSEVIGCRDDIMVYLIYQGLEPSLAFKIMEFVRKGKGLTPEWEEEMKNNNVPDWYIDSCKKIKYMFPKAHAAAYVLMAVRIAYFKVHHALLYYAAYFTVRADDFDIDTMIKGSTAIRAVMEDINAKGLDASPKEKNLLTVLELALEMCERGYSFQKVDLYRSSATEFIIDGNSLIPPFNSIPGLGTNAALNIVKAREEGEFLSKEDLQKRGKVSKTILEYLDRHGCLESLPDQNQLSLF
Sequence of ATP-dependent 6-phosphofructokinase (Trypanosoma brucei brucei) (O15648 whole entry, looked up): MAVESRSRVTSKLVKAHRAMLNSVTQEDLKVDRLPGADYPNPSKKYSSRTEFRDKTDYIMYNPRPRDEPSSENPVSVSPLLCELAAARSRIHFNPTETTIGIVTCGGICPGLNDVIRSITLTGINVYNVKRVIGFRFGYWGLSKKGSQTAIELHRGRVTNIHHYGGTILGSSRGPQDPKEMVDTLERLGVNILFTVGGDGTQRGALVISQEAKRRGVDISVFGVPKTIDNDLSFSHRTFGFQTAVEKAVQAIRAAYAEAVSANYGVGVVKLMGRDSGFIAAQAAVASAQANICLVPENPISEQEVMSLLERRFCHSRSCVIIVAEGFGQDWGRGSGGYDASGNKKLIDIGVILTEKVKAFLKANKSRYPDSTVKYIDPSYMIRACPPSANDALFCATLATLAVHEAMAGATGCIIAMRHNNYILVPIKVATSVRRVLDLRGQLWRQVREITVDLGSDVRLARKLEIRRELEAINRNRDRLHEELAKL
Sequence of M-phase phosphoprotein 8 (Homo sapiens) (Q99549 whole entry, looked up): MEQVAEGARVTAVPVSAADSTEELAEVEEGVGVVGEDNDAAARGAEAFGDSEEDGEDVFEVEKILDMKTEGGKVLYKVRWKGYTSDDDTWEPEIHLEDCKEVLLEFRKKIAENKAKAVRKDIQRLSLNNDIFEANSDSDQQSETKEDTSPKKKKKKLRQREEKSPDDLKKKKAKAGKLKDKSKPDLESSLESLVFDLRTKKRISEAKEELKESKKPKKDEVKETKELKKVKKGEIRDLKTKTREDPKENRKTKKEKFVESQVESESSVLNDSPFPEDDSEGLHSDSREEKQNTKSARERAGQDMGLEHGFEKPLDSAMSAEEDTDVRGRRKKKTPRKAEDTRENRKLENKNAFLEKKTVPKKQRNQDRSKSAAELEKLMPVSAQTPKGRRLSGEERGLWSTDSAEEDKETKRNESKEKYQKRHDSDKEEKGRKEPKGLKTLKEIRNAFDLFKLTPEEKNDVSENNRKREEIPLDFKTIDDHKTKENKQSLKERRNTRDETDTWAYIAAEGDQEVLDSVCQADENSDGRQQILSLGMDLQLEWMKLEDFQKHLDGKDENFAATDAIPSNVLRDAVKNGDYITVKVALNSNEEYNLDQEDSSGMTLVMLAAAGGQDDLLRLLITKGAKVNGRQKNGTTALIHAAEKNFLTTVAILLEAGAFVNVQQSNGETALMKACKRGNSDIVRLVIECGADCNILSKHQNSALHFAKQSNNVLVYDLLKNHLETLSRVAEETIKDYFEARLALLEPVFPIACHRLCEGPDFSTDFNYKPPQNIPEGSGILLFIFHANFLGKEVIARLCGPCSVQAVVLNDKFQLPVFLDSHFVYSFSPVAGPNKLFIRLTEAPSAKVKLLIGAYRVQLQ
Sequence of Tumor susceptibility gene 101 protein (Homo sapiens) (Q99816 whole entry, looked up, the tested form may be a part): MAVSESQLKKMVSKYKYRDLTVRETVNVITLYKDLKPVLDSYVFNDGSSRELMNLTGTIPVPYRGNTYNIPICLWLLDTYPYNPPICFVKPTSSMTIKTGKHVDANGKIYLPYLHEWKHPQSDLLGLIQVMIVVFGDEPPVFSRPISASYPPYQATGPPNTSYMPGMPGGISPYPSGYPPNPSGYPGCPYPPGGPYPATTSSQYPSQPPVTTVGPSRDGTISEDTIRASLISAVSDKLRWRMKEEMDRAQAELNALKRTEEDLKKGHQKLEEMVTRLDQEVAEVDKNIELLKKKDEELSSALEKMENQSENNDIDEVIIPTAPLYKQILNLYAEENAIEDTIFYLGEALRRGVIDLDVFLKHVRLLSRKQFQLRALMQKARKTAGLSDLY
Sequence of Beta-2 adrenergic receptor (Homo sapiens) (P07550 whole entry, looked up): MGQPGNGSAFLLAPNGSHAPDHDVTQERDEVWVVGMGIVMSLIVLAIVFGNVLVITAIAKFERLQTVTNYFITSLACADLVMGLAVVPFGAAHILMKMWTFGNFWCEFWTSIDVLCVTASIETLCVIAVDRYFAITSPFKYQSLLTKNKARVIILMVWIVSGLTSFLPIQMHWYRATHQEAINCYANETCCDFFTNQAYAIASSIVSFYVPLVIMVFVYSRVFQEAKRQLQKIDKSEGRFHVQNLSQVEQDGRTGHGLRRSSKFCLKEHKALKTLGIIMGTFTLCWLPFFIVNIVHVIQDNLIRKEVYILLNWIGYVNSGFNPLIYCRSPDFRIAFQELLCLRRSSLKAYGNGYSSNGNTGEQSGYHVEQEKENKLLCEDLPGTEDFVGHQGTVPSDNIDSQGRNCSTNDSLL

As to `CSc1nc(N)c2ncn([C@@H]3O[C@H](COP(=O)(O)OP(=O)(O)OP(=O)(O)O)[C@@H](O)[C@H]3O)c2n1`, the result in [1] and in assay [7] was inactive. The Potency result in [2], in assay [3], in assay [4], in assay [5], in [6] and in [8] was “inactive” in each case. Moreover, the Potency entry in assay [9], in assay [10] and in [11] was “inactive” each time.

For the compound `O=C(/C=C/c1ccc(O)cc1)c1ccc(O)cc1O`, the compound was classed as inactive in assay [1], in [12] and in [7]. In addition, the Potency entry in assay [2], in [3], in [5], in [6], in assay [8] and in assay [9] was “inactive” each time. For the same compound, the Potency entry in [10] was “inactive”.

For `NC(=S)NCCC[C@H](N)C(=O)O`, the outcome in assay [1], in [13] and in assay [7] was inactive. For the same compound, the Potency result in assay [2], in [3], in [4], in [5], in assay [6] and in assay [8] was “inactive” in each case. Also, the Potency result in assay [10] is “inactive”. For the same compound, the Potency in assay [14] was 19 µM (active); in assay [11], 10 µM (active).

`C=C[C@H]1CN2CC[C@@H]1C[C@@H]2[C@@H](O)c1ccnc2ccc(OC)cc12`: the result in assay [1], in assay [12], in assay [13] and in assay [7] was inactive. The Potency result in assay [2], in [3], in assay [4], in assay [6], in assay [14] and in assay [8] was “inactive” each time. The Potency result in assay [11] was “inactive”.

Consider `CN1CCc2cccc3c2C1Cc1ccc(O)c(O)c1-3` (centres undefined), for which the compound was classed as inactive in [1] and in [7]. For the same compound, the Potency result in assay [2], in assay [3], in assay [4], in assay [5], in [6] and in assay [8] was “inactive” in each case. Further, the Potency in assay [14] was 12 µM (active); in assay [15], 9.47 µM (active); in [10] it was 20 µM (active).

For `C[N+]1(C)CCC(OC(=O)C(c2ccccc2)c2ccccc2)CC1`, the compound was classed as inactive in [1], in assay [12], in assay [13] and in assay [7]. Moreover, the Potency result in assay [2], in [3], in assay [5], in [6], in assay [14] and in [8] was “inactive” in each case. Moreover, the Potency entry in assay [15] and in [11] was “inactive” throughout.

Take `N.N.N.N.N.N.N.N.N.N.N.N.N.N.O.O.[Ru+4].[Ru+5].[Ru+5]`: the outcome in assay [1], in assay [12] and in assay [7] was inactive. In addition, the Potency entry in [2], in assay [3] and in [4] was “inactive” each time. The Potency in [10] was 8.44 µM (active); in assay [11], 4.47 µM (active).

With `OC[C@H]1O[C@@H](n2cnc3c(Nc4ccccc4)ncnc32)[C@H](O)[C@@H]1O`, the call in [1] and in assay [7] was inactive. The Potency entry in assay [2], in [3], in [4], in [5], in [6] and in assay [8] was “inactive” in each case. In addition, the Potency entry in assay [15], in [9] and in assay [10] was “inactive” throughout. Further, the Potency in assay [11] was 0.006 µM (active).

On to `CNc1ncnc2c1ncn2[C@@H]1O[C@H](CO)[C@@H](O)[C@H]1O`, for which the call in [1] and in assay [7] was inactive. Further, the Potency result in [2], in assay [3], in assay [4], in assay [5], in [6] and in assay [8] was “inactive” each time. Also, the Potency result in assay [15], in assay [9], in assay [10] and in assay [11] was “inactive” each time.
